From PubChem BioAssay
Shown is part of a subset that was picked to be rich in hits.
Dicer inh: blocks human Dicer maturation of pre-miR-21; Q9UPY3; cat-ELCCA pre-miR-21 Dicer processing, chemiluminescence; active compounds read high; z-score at 25 µM; 47,000 tested, 6% active; AID 1347074; in the data active = z-score above about 3, passing the limit was not always enough;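 also: plate controls were vehicle for no effect and no enzyme for full effect; higher signal means more uncleaved substrate so more Dicer inhibition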
Target sequence (Q9UPY3 whole entry, looked up): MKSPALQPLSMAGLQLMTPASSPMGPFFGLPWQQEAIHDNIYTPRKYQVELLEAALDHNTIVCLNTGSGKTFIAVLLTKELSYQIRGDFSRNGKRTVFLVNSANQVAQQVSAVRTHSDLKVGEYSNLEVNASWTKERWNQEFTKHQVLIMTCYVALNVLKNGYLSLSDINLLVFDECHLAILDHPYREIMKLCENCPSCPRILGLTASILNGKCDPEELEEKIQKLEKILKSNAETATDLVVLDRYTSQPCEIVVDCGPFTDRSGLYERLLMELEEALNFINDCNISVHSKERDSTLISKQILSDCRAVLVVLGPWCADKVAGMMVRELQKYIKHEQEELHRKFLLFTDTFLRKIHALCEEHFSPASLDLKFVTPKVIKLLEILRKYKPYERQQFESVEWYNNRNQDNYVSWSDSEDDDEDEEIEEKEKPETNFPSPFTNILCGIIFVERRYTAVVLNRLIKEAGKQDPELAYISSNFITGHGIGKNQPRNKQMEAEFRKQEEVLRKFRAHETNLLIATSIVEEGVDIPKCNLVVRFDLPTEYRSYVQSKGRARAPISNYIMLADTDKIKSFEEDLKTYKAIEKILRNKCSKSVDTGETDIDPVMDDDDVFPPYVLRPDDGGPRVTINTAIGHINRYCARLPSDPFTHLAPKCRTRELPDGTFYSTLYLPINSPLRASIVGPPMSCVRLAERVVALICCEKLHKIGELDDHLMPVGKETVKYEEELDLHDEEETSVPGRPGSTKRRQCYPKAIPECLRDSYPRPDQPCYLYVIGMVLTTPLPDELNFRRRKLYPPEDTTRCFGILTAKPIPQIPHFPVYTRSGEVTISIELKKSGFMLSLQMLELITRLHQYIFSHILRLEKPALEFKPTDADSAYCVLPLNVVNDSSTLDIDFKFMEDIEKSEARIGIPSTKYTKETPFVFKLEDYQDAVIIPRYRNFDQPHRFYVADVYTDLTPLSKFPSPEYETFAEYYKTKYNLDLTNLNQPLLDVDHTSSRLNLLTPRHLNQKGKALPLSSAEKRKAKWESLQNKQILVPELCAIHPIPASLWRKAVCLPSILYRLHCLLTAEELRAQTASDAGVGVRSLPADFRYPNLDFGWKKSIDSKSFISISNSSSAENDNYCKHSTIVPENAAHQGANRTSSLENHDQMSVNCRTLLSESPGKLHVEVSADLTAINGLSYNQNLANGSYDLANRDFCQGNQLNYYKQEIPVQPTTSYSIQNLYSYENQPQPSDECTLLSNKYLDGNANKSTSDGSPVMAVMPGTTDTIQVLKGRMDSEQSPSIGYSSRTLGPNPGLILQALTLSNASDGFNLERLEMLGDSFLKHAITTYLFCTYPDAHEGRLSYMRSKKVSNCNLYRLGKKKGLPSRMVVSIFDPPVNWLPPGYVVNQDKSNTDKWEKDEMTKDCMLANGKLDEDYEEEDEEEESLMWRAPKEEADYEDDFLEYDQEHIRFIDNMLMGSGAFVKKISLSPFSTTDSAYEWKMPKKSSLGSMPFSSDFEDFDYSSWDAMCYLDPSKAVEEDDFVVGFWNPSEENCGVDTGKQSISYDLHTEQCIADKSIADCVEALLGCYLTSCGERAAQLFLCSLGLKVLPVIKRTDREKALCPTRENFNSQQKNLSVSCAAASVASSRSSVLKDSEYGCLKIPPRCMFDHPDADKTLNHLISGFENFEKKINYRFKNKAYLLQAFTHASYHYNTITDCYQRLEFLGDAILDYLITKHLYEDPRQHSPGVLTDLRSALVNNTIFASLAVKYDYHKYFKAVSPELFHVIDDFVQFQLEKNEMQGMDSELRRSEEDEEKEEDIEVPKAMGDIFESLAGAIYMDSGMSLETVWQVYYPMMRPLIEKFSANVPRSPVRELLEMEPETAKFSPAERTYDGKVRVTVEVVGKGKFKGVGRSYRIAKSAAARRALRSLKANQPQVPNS
An asterisk follows results filed as active.

SMILES	Dicer inh
Cc1cccc(CN2CCN(Cc3c[nH]c4ccccc34)CC2)c1	1.7
Cc1c(C)c(C)c(S(=O)(=O)Oc2cc(Cl)cc(Cl)c2)c(C)c1C	-0.02
CC(=O)Nc1cccc(-n2nnc(SCC(=O)NCc3cccs3)n2)c1	0.32
COCCNc1cc(C)nc2ccccc12	5.5
O=C(CC1(O)C(=O)N(Cc2ccccc2)c2ccc(Br)cc21)c1cccnc1 (stereo not drawn)	2.6
Cc1ccc(C(=O)Nc2cnc3sc(C)nn3c2=O)cc1	4.8*
Cn1nc(-c2ccc(S(=O)(=O)NCC(=O)NNS(=O)(=O)c3ccc(Cl)cc3)s2)cc1C(F)(F)F	0.13
CC(=O)Oc1ccc2c(c1)C(=O)c1cc(OC(C)=O)ccc1-2	6.2*
COc1ccc(C2CC(=O)c3cnc(NC4OC(=O)c5ccccc54)nc3C2)cc1OC (stereo not drawn)	-1.3
Cc1nc2c(cnn2-c2ccccc2)c(=O)o1	-1.4
CCc1ccc(C2C(C#N)=C(C)NC3=C2C(=O)CC(C)(C)C3)cc1 (stereo not drawn)	-1
CC1CCN(C(=O)CCCC(=O)O)CC1	0.92
CC(=O)N1N=C(c2c(-c3ccccc3)c3cc(Cl)ccc3[nH]c2=O)CC1c1ccco1 (stereo not drawn)	2.2
Cc1csc2c(=O)n(CCN3CCSCC3)c(=O)[nH]c12	5.9*
NC(=O)C1CC(=O)N(c2ccc(OCC(=O)Nc3ccccc3)cc2)C1 (stereo not drawn)	0
Cc1ccc(NC(=S)N2C(C)CCCC2C)c(C)c1 (stereo not drawn)	-0.82
Cn1nnnc1Sc1c(-c2ccccc2)c2ccc(Cl)cc2[nH]c1=O	-0.91
COc1ccc2c(c1)CCc1sc(/N=C/N(C)C)nc1-2	-4.7
CCOC(=O)Cn1cc(C(=O)C2CC2)c2ccccc21	1.8
COc1ccc(N2CC3CCc4ccccc4C3=N2)cc1 (stereo not drawn)	-0.95
CSc1sc(C(=O)Nc2cccc(C(F)(F)F)c2)cc1C#N	0.02
Cc1onc(-c2c(Cl)cccc2Cl)c1NC(=O)OCCOc1ccc(Cl)cc1Cl	-0.91
Cc1cc2n(n1)C(c1ccc(N3CCCC3)cc1)Nc1c(C)cccc1-2 (stereo not drawn)	8.8
CC(C)(C)c1cc(C(=O)O)n(Cc2ccccc2)n1	0.95
Cc1ccc(-c2nnc(-c3ccc(Br)cc3)o2)cc1	3.8*
SMILES	Dicer inh
Cc1nc(-c2ccccc2)c(-c2ccccc2)[nH]1	0.58
O=c1[nH]nc2n1-c1ccccc1SC2	0.85
Cc1ccc(CNc2cc(-c3nn4c(C)nnc4s3)ccc2C)s1	-1.6
Cn1c(=O)c2c(nc(SCc3ccc(F)cc3)n2C)n(C)c1=O	0.77
CN1CCN(c2nc3c(c(=O)n(C)c(=O)n3C)n2Cc2ccccc2Cl)CC1	4.2*
CCCOC(=O)C1=C(C)NC2=C(C(=O)CC(C)(C)C2)C1c1ccc(O)cc1 (stereo not drawn)	3.8*
C=CCOC(=O)C1=C(C)NC2=C(C(=O)CCC2)C1c1ccc(OCCC)c(OC)c1 (stereo not drawn)	-0.77
CC(C)OC(=O)C1C2C=CC3(CN(C(c4ccccc4)c4ccccc4)C(=O)C13)O2 (stereo not drawn)	-0.17
COc1ccc(CN2CCN(Cc3cc(Br)ccc3O)CC2)c(OC)c1	4.5*
Cn1cnnc1SCCC(=O)Nc1ccccc1	-0.17
CCC(=O)Nc1nn(C)c2cccc(F)c12	-0.58
CN(C)c1ccc(C2Nc3cccc4cccc(c34)N2)cc1	0.05
COC(=O)c1sccc1Oc1ccc(C(F)(F)F)cc1NC(=O)c1cnn(-c2ccc([N+](=O)[O-])cc2)c1C(F)(F)F	4*
Cn1c(=O)c2c(c3ccccc31)OC(=O)CC2c1ccccc1F (stereo not drawn)	1.4
COCCN1C(=O)C(=O)/C(=C(\O)c2ccc(Cl)cc2)C12C(=O)N(C)c1ccccc12 (stereo not drawn)	-0.97
CCOC(=O)C1=C(C)Nc2nc3ccccc3n2C1c1ccc(C)cc1 (stereo not drawn)	0.34
CN(Cc1ccc(C(C)(C)C)cc1)Cc1cccc2ccccc12	-0.2
O=C1CSC(=Nc2cc(Cl)cc(Cl)c2)N1Cc1cccs1	1
COc1ccc(OC)c(NC(=O)CSc2nccn2C)c1	-1.3
COc1cc(C2NC(=O)c3c(sc4c3CCCC4)N2)cc(Br)c1OC (stereo not drawn)	4.1*
CCN(CC)CCn1c(NCc2ccc(Br)cc2)nc2ccccc21	2.9
COc1cc(-c2cc3c(c(N)c2C#N)c(=O)oc2ccccc23)cc(OC)c1OC	3.7*
COc1cccc(C2C(C(=O)c3cc4ccccc4o3)=C(O)C(=O)N2CCCN(C)C)c1 (stereo not drawn)	-0.99
Cc1ccc2c(=O)cc(-c3ccccc3C(=O)O)oc2c1	2.1
CC1=CC(C)(C)Nc2ccc(OC(=O)c3ccccc3Br)cc21	4*
SMILES	Dicer inh
COc1ccc(C(O)(c2ccccc2)c2ccccc2)cc1	1.9
COC(=O)c1c(OC)ccc(NC(=O)CSc2nc(C)cc(C)n2)c1OC	-0.94
COC(=O)C1=C(C)N(Cc2cccnc2)C(=O)C1	-0.1
C=CCn1c(N)cc(=O)nc1SC(C)C(=O)Nc1ccccc1 (stereo not drawn)	-1.6
CCOC(=O)c1c(N=Cc2ccccc2Cl)n[nH]c1C	-2.5
O=C1CC(c2ccco2)Cc2nc(Nc3ccc(Oc4ccccc4)cc3)ncc21 (stereo not drawn)	-1
CCOC(=O)Cc1nn(CC(N)=S)c(=O)c2ccccc12	-1.2
Cc1ccc(SCC2=NN(c3nc(C)cc(C)n3)C(=O)C2)cc1	-0.87
O=C(Cn1nc2sc3ccccc3n2c(=O)c1=O)c1ccc(Cl)cc1	7.1
Nc1nc(SCC(=O)NCCO)nc2sc3c(c12)CCCC3	1.3
Cc1ccc(S(=O)(=O)OC23C=CC(CC2)CC3)cc1	-1.8
COc1ccc(C2=Nn3c(COc4cc(C)ccc4Cl)nnc3SC2)cc1	-1.7
C(=C\c1ccco1)/C1=NN(Cc2ccccc2)CC1	0.78
CSc1nc(C=Nc2ccccc2)c(O)n1Cc1ccccc1Cl	5.1*
O=C(Nc1ccc(F)c(Cl)c1)c1cc2nc(-c3ccco3)cc(C(F)(F)F)n2n1	-0.06
Oc1c(C(Nc2ccccc2Cl)c2cccnc2)ccc2cccnc12 (stereo not drawn)	6.2*
CCN(CC)C(=O)/C(C#N)=C/c1cc(O)c(O)c([N+](=O)[O-])c1	3.8*
CCCCC(C(=O)O)N1C(=O)C2C3c4ccccc4C(c4ccccc43)C2C1=O (stereo not drawn)	3.5*
CCOC(=O)c1c(C)n(-c2ccc(N(C)C)cc2)c2ccc(OCC(N)=O)cc12	4.6*
CC1CCc2c(sc3nnn(CC(=O)Nc4ccc(F)c(Cl)c4)c(=O)c23)C1 (stereo not drawn)	2
COc1ccc(C2Nc3ccccc3NC3=C2C(=O)CC(c2ccccc2)C3)cc1OC (stereo not drawn)	0.83
CCOc1ccc(-c2n[nH]c(C)c2Oc2ccc(F)cc2)c(O)c1	2.3
CCCNC(=O)c1nn2c(c1Br)NC(c1cccs1)CC2C(F)(F)F (stereo not drawn)	-0.29
Cc1nc(Nc2ccc(F)cc2)nc2c1C(=O)CC(C)C2 (stereo not drawn)	1.2
CCCCOC(=O)C1C2C=CC3(CN(CCc4ccccc4)C(=O)C13)O2 (stereo not drawn)	-0.1
CCCCCn1nnc2c(=O)oc3ccccc3c21	-1.1
O=C(N/N=C/c1cccc2ccccc12)N/N=C/c1cccc2ccccc12	0.7
